Activity remaining data for 40 molecules are collected here from PubChem BioAssay.

Several values for one entry are separate records, joined by “and”; a condition that tells them apart may be missing. Equal values may be shown once. Values without a mark were called inactive. No rule for the calls is given here.

The test relates to Aerobactin synthetase IucA (Klebsiella pneumoniae hvKP1). Kind of test: IucA enzyme inhibition, primary screen, biochemical, Spectrum library (AID 1346200).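 Also: 100% = wells without compound and 0% = wells lacking enzyme.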 The following applies: malachite green pyrophosphate, A620, at 8 µM, hits give low values.
Regarding `O=C(OCc1ccccc1)c1ccccc1`, the activity remaining is 108%.

`C=C(C)C1Cc2c(ccc(C(=O)O)c2O)O1` (stereo not given): the activity remaining is 120%.

As for `OC[C@H]1OC([S-])[C@H](O)[C@@H](O)[C@@H]1O.[Au+]` (stereo not given in full), the activity remaining was 109%.

On to `COC1=CC(=O)C=C(OC)C1=O`, for which the activity remaining was 99.1%.

As to `C=C[C@@]1(C)CC(=O)[C@@]2(O)[C@](C)(O1)[C@@H](OC(C)=O)[C@@H](O)C1C(C)(C)CC[C@H](O)[C@@]12C` (stereo not given in full), the activity remaining was 82.4%.

As for `C=C1CC[C@H](O)C/C1=C/C=C1\CCC[C@]2(C)C([C@H](C)/C=C/[C@H](C)C(C)C)CC[C@@H]12` (stereo not given in full), the activity remaining is 107%.

For `NCCOB(c1ccccc1)c1ccccc1`, the activity remaining was 97.5% and 103%.

Regarding `COc1cc(O)c2c(=O)cc(-c3ccc(OC)c(-c4c(O)cc(O)c5c(=O)cc(-c6ccc(O)cc6)oc45)c3)oc2c1`, the activity remaining is 118%.

As for `CC(=O)O[C@H]1CC[C@]2(C)C3=CC(=O)[C@@]4(C)C(C[C@@H]5OC6(OCC(C)CC6Br)[C@@H](C)[C@@H]54)C3CC[C@H]2C1` (stereo not given in full), the activity remaining is 117%.

Take `C=C1CCC2C(CC2(C)C)C(=C)CC/C1=N/O` (stereo not given): the activity remaining is 105%.

Turning to `COc1cccc(/C=C/C(=O)O)c1C(C)C`, the activity remaining is 122%.

As for `CC(=O)Nc1ccc(S(=O)(=O)Nc2ccc([N+](=O)[O-])cc2)cc1`, the activity remaining is 111%.

Turning to `CC1CC2C3CCC4=CC(=O)C=C[C@]4(C)[C@@]3(F)[C@@H](O)C[C@]2(C)[C@@]1(O)C(=O)CO` (stereo not given in full), the activity remaining is 117%.

As to `CNC[C@@H](O)c1ccc(O)c(O)c1`, the activity remaining is 115%.

Regarding `COc1ccc(-c2cc(=O)c3c(O)cc(O[C@@H]4O[C@H](CO[C@H]5O[C@H](C)[C@@H](O)[C@H](O)[C@@H]5O)[C@@H](O)[C@H](O)[C@H]4O)cc3o2)cc1O`, the activity remaining was 90.7%.

For the molecule `CC(C)(Oc1ccc(CCNC(=O)c2ccc(Cl)cc2)cc1)C(=O)O`, the activity remaining was 96.6%.

Regarding `COc1ccccc1/C=C\C(=O)O`, the activity remaining is 90.4%.

For `Nc1ccc(S(=O)(=O)Nc2ncccn2)cc1`, the activity remaining is 120%.

For `CCc1nc(N)nc(N)c1-c1ccc(Cl)cc1`, the activity remaining is 108%.

Take `C[C@@H]1CC[C@@]23CCC4(C)[C@@](C=CC5[C@@]6(C)CC[C@H](O)C(C)(C)C6CC[C@]54C)(OC2=O)C3[C@H]1C` (stereo not given in full): the activity remaining was 99.4%.

For the molecule `CC(=O)O[C@@H]1CC[C@@]2(C)C(C[C@@H](OC(C)=O)[C@@]3(C)C4=CC(=O)O[C@@H](c5ccoc5)[C@]4(C)CCC23)C1(C)C` (stereo not given in full), the activity remaining is 121%.

Take `CC1=CC2C(C(C)C)CCC(C)(O)C2CC1` (stereo not given): the activity remaining was 89.3%.

`CC1=C(/C=C/C(C)=C/C=C/C(C)=C/C=C/C=C(C)/C=C/C=C(C)/C=C/C2=C(C)CCCC2(C)C)C(C)(C)CCC1`: the activity remaining is 123%.

For `COc1ccc(-c2cc(=O)c3cc(OC)ccc3o2)cc1`, the activity remaining was 95.7%.

As for `C[C@H]1COc2c(N3CCN(C)CC3)c(F)cc3c(=O)c(C(=O)O)cn1c23`, the activity remaining is 113%.

In the case of `COC1=C(O)C(=O)c2c(cc3oc(C(C)=O)c(O)c3c2O)C1=O`, the activity remaining is 108%.

For the molecule `CC(=O)OC[C@H]1O[C@@H](Oc2cc(OC(C)=O)c3c(=O)cc(-c4ccc(OC(C)=O)cc4)oc3c2)[C@H](OC(C)=O)[C@@H](OC(C)=O)[C@@H]1OC(C)=O`, the activity remaining is 92.5%.

`CC[C@H](C)C(=O)O[C@H]1CCC=C2C=C[C@H](C)C(CCC3C[C@@H](O)CC(=O)O3)[C@H]21` (stereo not given in full): the activity remaining was 102%.

On to `CCC(C(=O)O)c1ccccc1` (stereo not given), for which the activity remaining is 123%.

Regarding `O=C(O)c1cc(=O)c2c(OCC(O)COc3cccc4oc(C(=O)O)cc(=O)c34)cccc2o1`, the activity remaining is 115%.

For `COC(=O)CCC(C)[C@H]1CCC2C3C(C[C@H](O)[C@@]21C)[C@@]1(C)CC[C@@H](O)C[C@H]1C[C@H]3O` (stereo not given in full), the activity remaining was 105%.

Turning to `COc1cc2c(cc1O)[C@@H](Cc1ccc(O)cc1)[N+](C)(C)CC2`, the activity remaining was 75.4%.

Regarding `Nc1ncnc2c1ncn2C1O[C@H](COP(=O)(O)O)[C@@H](O)[C@H]1O` (stereo not given in full), the activity remaining was 98%.

In the case of `COc1cc(C(C)=O)cc(OC)c1O`, the activity remaining is 94.5%.

For the molecule `O=c1cc(-c2ccc(O)c(O)c2)oc2ccccc12`, the activity remaining was 88.4%.

Consider `C#C[C@]1(O)CCC2C3CCc4cc(O)ccc4C3CC[C@@]21C` (stereo not given in full), for which the activity remaining is 105%.

Regarding `CC(C)NCC(O)c1ccc2ccccc2c1` (stereo not given), the activity remaining is 102%.

With `COC(=O)C(N)CS` (stereo not given), the activity remaining is 122%.

With `COc1cc2c(cc1-c1coc3c4c(c(OC)cc3c1=O)OC(C)(C)C=C4)OCO2`, the activity remaining was 110%.

Turning to `O=C(COc1ccc(Cl)cc1)N1CCN(Cc2ccc3c(c2)OCO3)CC1`, the activity remaining was 107%.
